# Hits are enriched below; roughly 2.7% of the tested compounds scored in any of these assays.
# PAFAH2 FP inh – PAFAH2 (human) inhibition; 340,000 tested, 0.99% active; Q99487; recombinant PAFAH2, FP-rhodamine activity probe, fluorescence polarization; inhibition, % at 3.39 µM; AID 492956;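 active = inhibition above the mean over all tested compounds plus 3 SD, cut at about 30% in these data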;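 note: inhibitors block probe labeling of enzyme so polarization drops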
# PAFAH1B2 inh – blocks human PAF acetylhydrolase 1b catalytic subunit 2 | P68402 | recombinant PAFAH1B2, FP-rhodamine activity probe, fluorescence polarization | inhibition, % at 3.39 µM | 340,000 tested, 1.2% active;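 active = inhibition above the mean of all tested compounds plus 3 SD, cut at about 24% in these data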
# Target sequence (P68402 whole entry, looked up): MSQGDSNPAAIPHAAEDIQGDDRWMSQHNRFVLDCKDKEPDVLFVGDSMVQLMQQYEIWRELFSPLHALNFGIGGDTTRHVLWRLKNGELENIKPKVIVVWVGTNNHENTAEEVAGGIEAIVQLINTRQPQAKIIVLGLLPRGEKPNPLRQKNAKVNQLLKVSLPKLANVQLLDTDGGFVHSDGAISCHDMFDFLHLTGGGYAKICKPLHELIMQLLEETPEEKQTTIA
# TCR-CD3 inh – human TCR-CD3 binding inhibition; TAMRA-labeled TCR probe fluorescence, biochemical; inhibition, % at 9.4 µM; 360,000 tested, 0.37% active; in the data active = inhibition above about 19%;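 note: recombinant mutant TCR 2C K166C tagged with TAMRA read by polarization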
# pPAFAH inh – inhibitors of human plasma PAF acetylhydrolase (pPAFAH) | Q13093 | recombinant pPAFAH, FP-rhodamine probe fluorescence polarization | inhibition, % at 3.39 µM | 330,000 tested, 1.5% active | AID 463082;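 active = inhibition above the mean inhibition across the screen plus 3 SD, cut at about 25% in these data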;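 note: inhibitors block binding of the rhodamine activity-based probe so polarization drops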
# PAFAH1B3 inh – blocks human PAF acetylhydrolase 1B catalytic subunit 3 | recombinant PAFAH1B3, FP-rhodamine probe, fluorescence polarization | inhibition, % at 3.39 µM | 340,000 tested, 0.28% active;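 active = inhibition above the screen-wide average of all tested compounds plus 3 SD, cut at about 25% in these data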
# Target sequence (Q15102 whole entry, looked up): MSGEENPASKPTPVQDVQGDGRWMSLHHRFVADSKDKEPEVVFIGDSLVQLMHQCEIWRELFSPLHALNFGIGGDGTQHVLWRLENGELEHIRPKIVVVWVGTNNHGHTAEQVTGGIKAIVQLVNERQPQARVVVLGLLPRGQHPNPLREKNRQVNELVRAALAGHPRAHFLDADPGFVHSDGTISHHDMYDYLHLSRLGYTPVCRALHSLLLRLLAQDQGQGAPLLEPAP
# A number is an active result; n = inactive; x = no result shown.
SMILES,PAFAH2 FP inh,PAFAH1B2 inh,TCR-CD3 inh,pPAFAH inh,PAFAH1B3 inh
Cc1nc(-c2cccc(S(=O)(=O)N3CCC(C)CC3)c2)cs1,n,30,n,n,n
Cn1nc(C(=O)NCCc2ccc(Cl)cc2)c2c1-c1ccccc1S(=O)(=O)C2,n,35.4,n,n,n
CC(C)Cn1c2ccccc2c2cc(C(=O)O)ccc21,n,28.6,n,n,n
Oc1ccc(N=Cc2ccc(O)c(O)c2)cc1,n,n,x,34,34
N#CC(=Nc1cccc(F)c1)C1=C(O)c2ccccc2C1=O,x,x,n,x,x
Cc1ccc(C2(c3noc(CN4CCC(C(=O)N5CCOCC5)CC4)n3)CCCC2)cc1,n,27,n,n,n
O=C(CN1c2cccc3cccc(c23)S1(=O)=O)NC1CCCCC1,n,n,n,29.5,n
O=[N+]([O-])c1cc([N+](=O)[O-])c2oc(-c3ccccc3)c(Br)c2c1O,46,43,x,x,28
O=C(NNC(=O)c1ccc(Cn2cccn2)o1)NC12CC3CC(CC(C3)C1)C2,n,n,n,x,n
CC(/C=N/NC(=O)CSc1nnc(SCc2ccccc2)s1)=C\c1ccco1,n,n,n,27,n
N#Cc1c(SCC(=O)Nc2cccc(F)c2)sc2c(O)cc(=O)[nH]c12,n,n,n,29.7,n
CC(C)(C)N1C(=O)c2ccc(C(=O)O)cc2C1=O,n,n,n,n,n
COC(=O)[C@]12CCCCC=C1N(Cc1ccc3c(c1)OCO3)C(=O)[C@H](CC(=O)NCCCCc1ccccc1)C2,x,x,n,x,x
Cc1ccc(OCCC(=O)OCC(=O)NC2CCCC(C)C2C)cc1 (stereo not given),n,33.6,n,n,n
CCCCC(CC)CNC(=O)CN(C)S(=O)(=O)c1cccc2nsnc12 (stereo not given),n,25,n,n,n
COc1ccc(NC(=S)NNS(=O)(=O)c2ccc3ccccc3c2)c(OC)c1,n,n,n,n,n
O=C(NC1CC1)C1CCN(S(=O)(=O)c2cc([N+](=O)[O-])ccc2Cl)CC1,n,n,n,32.4,n
COc1ccc(C2=NN(c3nc(-c4ccc(CNC(C)=O)cc4)cs3)C(c3ccco3)C2)cc1 (stereo not given),n,n,n,25,n
Cc1nn(-c2ccccc2)c(Cl)c1C(=O)NCC(C)C,n,n,n,n,n
C[C@H]1CN(c2ccc(N3CCN(C(=O)OC(C)(C)C)C[C@@H]3C)cc2C#N)CCN1Cc1ccccc1,x,x,n,x,x
C=C(C(=O)O)C1CCC2(C)CCCC(C)(O)C2C1 (stereo not given),n,28.5,n,n,n
O=C(NCCOc1ccccc1F)C1CC(=O)N(Cc2ccccc2)C1 (stereo not given),n,n,n,n,n
COc1cccc(N2CC(C(=O)Nc3ccc(C(=O)OC(C)C)cc3)CC2=O)c1 (stereo not given),n,n,n,25.4,n
CCOc1ccc(NS(=O)(=O)c2ccc3c(c2)oc(=O)n3C)cc1,n,n,n,28,n
O=C(CCNS(=O)(=O)c1ccccc1)OCc1nnc(-c2ccccc2)o1,n,n,n,29.6,n
SMILES,PAFAH2 FP inh,PAFAH1B2 inh,TCR-CD3 inh,pPAFAH inh,PAFAH1B3 inh
Cc1c(Cl)cccc1NC(=O)CSc1sc2c(O)cc(=O)[nH]c2c1C#N,n,n,n,n,n
Cc1cc(NC(=O)Cc2cn(Cc3ccccc3)c3ccccc23)ccc1Oc1cccnc1,x,x,n,x,x
COc1ccc(NC(=O)Nc2ccc3c(c2)C(=O)N([C@H](C)CO)C[C@@H](C)[C@@H](CN(C)Cc2ccc4c(c2)OCO4)OCCCC[C@H](C)O3)cc1,x,x,n,x,x
CCOc1ccc(N=Nc2c(=O)[nH]n3c(=O)c4c([nH]c23)CCCC4)cc1,n,n,n,n,n
COc1ccc(CNC(=O)Cc2c(C(=O)O)[nH]c3ccccc23)cc1,n,25,n,n,n
O=C(/C=C/c1ccccc1)Nc1cccc(C(=O)NCCc2ccccc2)c1,n,n,n,x,n
CCOc1ccc(NC(N)=O)cc1,n,n,n,n,n
CCCN(C)C1CN(Cc2cn(Cc3cc(C)cc(C)c3)nn2)S(=O)(=O)C1 (stereo not given),x,x,n,x,x
Cc1cccc(NC(=S)NNC(=O)c2csc3c2CCCC3)c1,n,n,n,26.4,n
O=C(O)c1cccc(NC(CNS(=O)(=O)c2ccc(Cl)cc2)c2ccccc2)c1 (stereo not given),n,75,n,26,n
Cc1ccc(S(=O)(=O)Nc2cc(C)c(O)c(S(=O)(=O)c3ccc(C)cc3)c2)cc1,n,34,n,n,n
COc1ccc(C(=S)N2CCOCC2)cc1OS(=O)(=O)c1ccc(Br)cc1,n,34.1,n,n,n
COCCNC(=O)Cc1c(C)c2c(cc(C)c3c(C)coc32)oc1=O,n,n,n,n,n
CCc1c(-c2ccccc2F)ncn1CCc1ccccc1OC,x,x,n,x,x
O=C(CSc1nnnn1-c1ccccc1)NCC1(N2CCCCC2)CCCCC1,n,n,n,n,n
C=CCSc1nnc2c(n1)OC(c1cccnc1)Nc1ccccc1-2 (stereo not given),n,n,n,n,n
COC(=O)c1cc2c(c3c4cc(F)ccc4n(S(=O)(=O)c4cccc(C)c4)c13)C(=O)N(Cc1ccc(N(C)C)cc1)C2,x,x,n,x,x
COc1ccc(C2=CC3=C(Br)C(=O)C(C)(OC(=O)c4ccc(Cl)nc4)C(=O)C3=CO2)cc1 (stereo not given),x,x,x,28,x
O=C1NNC(c2ccccc2)=N/C1=C\c1ccco1,n,n,n,26.4,n
O=C1N(Cc2ccccc2)c2ccccc2C12OCCO2,n,n,n,25,n
COC(=O)/C=C1\OCc2ccccc21,x,x,n,x,x
CCN(CC)c1ccc(NC(=O)CN(C)Cc2cccs2)cc1,n,n,n,26,n
O=C(C[n+]1cnn(CC(=O)c2ccc(Cl)cc2Cl)c1)c1ccc([N+](=O)[O-])cc1,n,n,n,25,n
NC(=O)c1ccc(OCC(F)(F)F)nc1,n,n,n,n,n
Clc1ccc(/C=N/c2c(-c3ccco3)nc3ccccn23)cc1,n,n,n,n,n
SMILES,PAFAH2 FP inh,PAFAH1B2 inh,TCR-CD3 inh,pPAFAH inh,PAFAH1B3 inh
CCOC(=O)NC(=O)/C(C#N)=N\Nc1cccc(Cl)c1,n,n,n,n,n
CC(C)Sc1oc(-c2ccco2)nc1S(=O)(=O)c1ccc(F)cc1,n,n,n,26,n
CC1CCN(S(=O)(=O)c2cccc(C(=O)N(Cc3ccccc3)c3ccccn3)c2)CC1,n,25,n,n,n
COc1ccccc1NC(=O)c1c([N+](=O)[O-])c(C(C)(C)C)nn1C,n,n,n,31,n
CCOC(=O)C1CCN(C(=O)c2cc3cc4cc(OC)ccc4nc3o2)CC1,n,n,n,29,n
C=CC(C)(C)c1c2occc2c(O)c2ccc(=O)oc12,n,n,n,n,n

# High-throughput results as filed in PubChem BioAssay.
